From PubChem BioAssay (Tox21) come the findings set out here.

Test [1] is described as follows: Nuclear factor erythroid 2-related factor 2/antioxidant responsive element (Nrf2/ARE) small molecule agonists: qHTS cell viability counter screen in human keratinocytes (AID 1919968; active = well fitted curve in the direction sought with a large enough effect in the repeat runs; an effect the other way counts as inactive or inconclusive; also: nearly all actives have a fitted effect of over 55% in size; also: potency is read from the fitted curve at half-maximal effect). The gist of the method: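 Cells of the KeratinoSens line were plated at 1,500 per well and left for 5 h before compound transfer from DMSO stocks. After a 23 h incubation (37 C, 5% CO2), CellTiter-Fluor was added. Signal was taken as fluorescence intensity 1 h later.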
Background: In qHTS, concentration-response curves come from the screen itself.

Test [2] addresses Gonadotropin-releasing hormone receptor (Homo sapiens) (UniProt P30968). In words: Human gonadotropin-releasing hormone receptor (GnRHR) small molecule agonists, calcium flux assay in GnRHR-HEK293 cells (AID 1920063). Also: nearly all actives have a fitted effect of over 35% in size. Also: potency is read from the fitted curve at half-maximal effect. The gist of the method: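 Compounds dissolved in DMSO are pin-transferred onto dye-loaded GnRHR-HEK293 cells, which were seeded 18 h before at 37 C/5% CO2. Calcium signal is read as fluorescence intensity at 1 s intervals for 3 min.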
(In general: Calcium flux is commonly read through the fluorescence of an indicator in the cells.)

Test [3] concerns the target KiSS-1 receptor (Homo sapiens) (UniProt Q969F8). In words: Human kisspeptin (KISS1R) small molecule agonists, calcium flux assay in KISS1R-HEK293 cells (AID 1920064; active = well fitted curve in the direction sought with a large enough effect in the repeat runs; an effect the other way counts as inactive or inconclusive). The gist of the method: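 Cell line: HEK293, stable human KISS1R. Dye loading 1 h at 37 C after 18 h culture. Read: kinetic fluorescence, 480/540 nm, 3 min at 1 s intervals.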
Test [4] can be described thus: G protein-coupled receptor (GPCR) small molecule agonists, calcium flux assay: HEK293 wild type cell line counter screen (AID 1920065). The gist of the method:
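Tox21 10K compounds, 15 concentrations each in triplicate, pin-transferred in DMSO onto dye-loaded cells; kinetic read at 480/540 nm for 3 min, 1 s intervals.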

Test [5] can be described thus: p53 small molecule agonists, cell-based qHTS assay with human liver microsomes (AID 1963577). The gist of the method: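 p53RE-bla reporter cells were pre-incubated 5 h at 37 C, then treated with compounds plus human liver microsomes (0.5 mg/mL final) and NADPH (0.5 mg/mL final) for 16 h at 37 C. Beta-lactamase activity was read by LiveBLAzer fluorescence after 2 h at room temperature.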

Test [6] can be described thus: p53 small molecule agonists, cell-based qHTS assay with rat liver microsomes (AID 1963578). The gist of the method: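 p53RE-bla cells were exposed to compounds together with rat liver microsomes (0.5 mg/mL final) and NADPH (0.5 mg/mL final) for 16 h at 37 C, then read by LiveBLAzer beta-lactamase fluorescence after 2 h at room temperature.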
The nature of test [7]: p53 small molecule agonists, cell-based qHTS assay with human liver microsomes: qHTS cell viability counter screen (AID 1963579). Also: nearly all actives have a fitted effect of over 45% in size. Also: potency is read from the fitted curve at half-maximal effect. The gist of the method: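 p53RE-bla cells (4,000/well) were pre-incubated 5 h at 37 C, then given compounds in DMSO plus human liver microsomes (0.5 mg/mL final) and NADPH (0.5 mg/mL final) for 16 h at 37 C. Viability was read by CellTiter-Glo luminescence.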

Test [8] in a line: p53 small molecule agonists, cell-based qHTS assay with rat liver microsomes: qHTS cell viability counter screen (AID 1963580). Also: nearly all actives have a fitted effect of over 45% in size. The gist of the method: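 Luminescent ATP readout (CellTiter-Glo, 30 min at room temperature) reports viability of p53RE-bla HCT-116 cells after 16 h at 37 C with test compounds under metabolic activation by rat liver microsomes and NADPH at 0.5 mg/mL final each.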

The nature of test [9]: p53 small molecule agonists, cell-based qHTS assay: qHTS cell viability counter screen (AID 1963581). Also: nearly all actives have a fitted effect of over 45% in size. The gist of the method: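 ATP content measured by luminescence in HCT-116 p53RE-bla cells treated 16 h at 37 C, same wells as the reporter screen.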
For test [10], the target named is 5-hydroxytryptamine receptor 2A (Homo sapiens) (UniProt P28223). In words: 5-hydroxytryptamine receptor 2A (HTR2A) small molecule antagonists, cell-based qHTS assay (AID 1963586). Also: nearly all actives have a fitted effect of over 45% in size. The gist of the method:
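CHO cells stably expressing human HTR2A were plated for 18 h at 37 C, then loaded with calcium dye for 1 h. Compounds were preincubated 5 min at room temperature before DOI (4 nM solution) was added. Kinetic fluorescence was read for 3 min.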

Test [11] shares this target. The test is described as follows: 5-hydroxytryptamine receptor 2A (HTR2A) small molecule agonists, cell-based qHTS assay (AID 1963587). Also: nearly all actives have a fitted effect of over 30% in size. Also: potency is read from the fitted curve at half-maximal effect. The gist of the method: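 HTR2A-CHO cells, plated 18 h at 37 C/5% CO2, dye-loaded 1 h at 37 C; compounds in DMSO added by pin tool (agonist mode). Intracellular calcium flux read as kinetic fluorescence on FDSS over 2 min at 1 s intervals.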

The target in test [12] is Muscarinic acetylcholine receptor M1 (Homo sapiens) (UniProt P11229). In words: Cholinergic receptor muscarinic 1 (CHRM1) small molecule antagonists, cell-based qHTS assay (AID 1963588). Also: nearly all actives have a fitted effect of over 40% in size. Also: potency is read from the fitted curve at half-maximal effect. The gist of the method:
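Compounds were tested at 15 concentrations in three independent runs. Dye-loaded CHRM1-CHO cells were exposed 5 min at room temperature before stimulation by acetylcholine added at 50nM. Intracellular calcium was read kinetically on FDSS for 3 min.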

Test [13] has the same target. In words: Cholinergic receptor muscarinic 1 (CHRM1) small molecule agonists, cell-based qHTS assay (AID 1963589). Also: nearly all actives have a fitted effect of over 35% in size. The gist of the method: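 Homogeneous fluorescence calcium flux, agonist mode. Human M1-expressing CHO cells; compound dosed at 15 concentrations, three independent runs; signal sampled every 1 sec.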
Test [14] in a line: cAMP Responsive Elements (CRE) small molecule agonists, cell-based qHTS assay (AID 1963590). The gist of the method:
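HEK 293T cells stably bearing CRE-bla were plated at 2,000 cells per well and rested 18 h. Compounds, positive controls or DMSO were added for 3 h at 37 C. LiveBLAzer B/G substrate was then loaded for 2 h at room temperature.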

Test [15] in a line: cAMP Responsive Elements (CRE) small molecule antagonists, cell-based qHTS assay (AID 1963591; active = well fitted inhibition curve with a large enough effect in the signal ratio in the repeat runs, not every such curve was filed as active; the % refers to the signal ratio). The gist of the method: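 First, CRE-bla HEK293T cells settled 18 h at 37 C. Next, compound and 0.25 uM final NKH477 were applied for 3 h. Last, LiveBLAzer B/G substrate was loaded for 2 h at room temperature.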
Test [16] has as its target Beta-2 adrenergic receptor (Homo sapiens) (UniProt P07550). The test is described as follows: Adrenergic beta2 receptor (ADRB2) small molecule antagonists, cell-based qHTS assay (AID 1963592). Also: series mostly up to about 92 µM; nearly all actives have a fitted effect of over 50% in size. The gist of the method: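 Assay format: CHO-ADRB2 cells, 18-20hr seeding at 37C/5% CO2, then compound plus 1nM isoproterenol agonist mix for 0.5hr RT. Homogeneous time-resolved fluorescence cAMP detection after 1hr, expressed as 665/615 nm ratio.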

The target in test [17] is D(2) dopamine receptor (Homo sapiens) (UniProt P14416). The test is described as follows: Dopamine D2 receptor (DRD2) small molecule agonists, cell-based qHTS assay (AID 1963594). Also: nearly all actives have a fitted effect of over 35% in size. The gist of the method:
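HEK293 cells stably expressing DRD2 were cultured 24 h at 37 C, then given Ro20-1724 (0.1 mM final) and compounds for 10 min at room temperature. NKH477 (200nM) was then added for 30 min. cAMP was read by HTRF.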

Test [18] shares this target. In words: Dopamine D2 receptor (DRD2) small molecule antagonists, cell-based qHTS assay (AID 1963595; active = well fitted inhibition curve with a large enough effect in the signal ratio in the repeat runs, with a control signal flat; the % refers to the signal ratio). The gist of the method: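 DRD2-HEK293; 0.1 mM Ro20-1724; cpd 10 min RT; NKH477 200 nM + quinpirole 12 nM, 30 min RT; HTRF cAMP (cAMP-d2/anti-cAMP cryptate), 665/620 nm ratio after 1 h.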
Test [19] in a line: p53 small molecule agonists, cell-based qHTS assay (AID 1963582; active = well fitted activation curve with a large enough effect in the signal ratio in the repeat runs, not every such curve was filed as active; the % refers to the signal ratio). The gist of the method: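 16 h compound exposure (37 C) of p53 response element–bla cells, preceded by 5 h recovery at 37 C/5% CO2; read-out via LiveBLAzer B/G FRET substrate, 2 h RT, fluorescence intensity.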

SMILES strings stand for the structures. Unmarked numbers belong to inactive results. Results filed as inconclusive are left out. Calls of active or inactive are those of the source. Unless noted, calls follow the shape of the full dose curve.

Sequence of KiSS-1 receptor (Homo sapiens) (Q969F8 whole entry, looked up): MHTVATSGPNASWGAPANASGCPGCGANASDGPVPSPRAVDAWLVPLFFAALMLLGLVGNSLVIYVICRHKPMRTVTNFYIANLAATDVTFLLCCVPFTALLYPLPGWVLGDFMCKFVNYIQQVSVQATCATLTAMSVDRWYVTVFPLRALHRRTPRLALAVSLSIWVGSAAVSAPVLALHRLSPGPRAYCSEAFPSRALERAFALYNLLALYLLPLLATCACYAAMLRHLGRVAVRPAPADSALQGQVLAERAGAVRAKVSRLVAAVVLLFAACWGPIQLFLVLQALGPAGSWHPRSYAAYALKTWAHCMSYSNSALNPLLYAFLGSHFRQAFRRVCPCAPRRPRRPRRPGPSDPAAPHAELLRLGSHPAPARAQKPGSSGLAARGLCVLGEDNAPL
Sequence of Beta-2 adrenergic receptor (Homo sapiens) (P07550 whole entry, looked up): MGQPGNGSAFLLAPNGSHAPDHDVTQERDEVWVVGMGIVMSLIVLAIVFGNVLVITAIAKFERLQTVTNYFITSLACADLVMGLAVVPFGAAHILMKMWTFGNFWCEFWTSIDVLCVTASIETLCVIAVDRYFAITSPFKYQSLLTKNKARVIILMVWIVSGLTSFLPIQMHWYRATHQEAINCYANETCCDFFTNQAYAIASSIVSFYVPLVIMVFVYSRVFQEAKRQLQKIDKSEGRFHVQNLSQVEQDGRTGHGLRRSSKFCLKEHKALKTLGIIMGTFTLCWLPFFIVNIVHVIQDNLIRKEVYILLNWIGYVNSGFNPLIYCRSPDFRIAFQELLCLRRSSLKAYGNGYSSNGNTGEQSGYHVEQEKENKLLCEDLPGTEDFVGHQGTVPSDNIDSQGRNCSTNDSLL
Sequence of D(2) dopamine receptor (Homo sapiens) (P14416 whole entry, looked up): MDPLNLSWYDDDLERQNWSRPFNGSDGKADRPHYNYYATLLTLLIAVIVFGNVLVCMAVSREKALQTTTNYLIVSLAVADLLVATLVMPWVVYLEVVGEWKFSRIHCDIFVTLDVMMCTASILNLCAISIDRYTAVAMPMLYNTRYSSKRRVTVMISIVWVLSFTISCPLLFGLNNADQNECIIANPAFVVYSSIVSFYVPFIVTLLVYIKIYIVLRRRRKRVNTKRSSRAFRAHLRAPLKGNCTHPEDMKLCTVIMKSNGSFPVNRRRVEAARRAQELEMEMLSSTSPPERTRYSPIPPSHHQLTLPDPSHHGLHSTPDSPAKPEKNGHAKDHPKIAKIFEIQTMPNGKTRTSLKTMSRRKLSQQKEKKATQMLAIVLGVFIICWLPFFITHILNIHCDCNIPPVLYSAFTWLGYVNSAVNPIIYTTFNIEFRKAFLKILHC
Sequence of Muscarinic acetylcholine receptor M1 (Homo sapiens) (P11229 whole entry, looked up): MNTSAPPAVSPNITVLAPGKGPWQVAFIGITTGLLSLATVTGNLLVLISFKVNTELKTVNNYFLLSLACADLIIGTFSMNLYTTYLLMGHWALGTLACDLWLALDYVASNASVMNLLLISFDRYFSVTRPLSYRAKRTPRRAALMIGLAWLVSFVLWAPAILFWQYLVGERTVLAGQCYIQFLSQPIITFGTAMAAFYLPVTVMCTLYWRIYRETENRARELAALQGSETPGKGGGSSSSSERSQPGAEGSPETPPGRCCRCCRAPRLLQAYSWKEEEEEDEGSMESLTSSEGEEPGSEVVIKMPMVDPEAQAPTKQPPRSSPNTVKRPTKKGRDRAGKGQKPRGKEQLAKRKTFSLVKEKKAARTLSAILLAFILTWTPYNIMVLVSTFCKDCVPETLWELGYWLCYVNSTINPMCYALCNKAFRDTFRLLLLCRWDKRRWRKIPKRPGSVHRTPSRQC
Sequence of 5-hydroxytryptamine receptor 2A (Homo sapiens) (P28223 whole entry, looked up): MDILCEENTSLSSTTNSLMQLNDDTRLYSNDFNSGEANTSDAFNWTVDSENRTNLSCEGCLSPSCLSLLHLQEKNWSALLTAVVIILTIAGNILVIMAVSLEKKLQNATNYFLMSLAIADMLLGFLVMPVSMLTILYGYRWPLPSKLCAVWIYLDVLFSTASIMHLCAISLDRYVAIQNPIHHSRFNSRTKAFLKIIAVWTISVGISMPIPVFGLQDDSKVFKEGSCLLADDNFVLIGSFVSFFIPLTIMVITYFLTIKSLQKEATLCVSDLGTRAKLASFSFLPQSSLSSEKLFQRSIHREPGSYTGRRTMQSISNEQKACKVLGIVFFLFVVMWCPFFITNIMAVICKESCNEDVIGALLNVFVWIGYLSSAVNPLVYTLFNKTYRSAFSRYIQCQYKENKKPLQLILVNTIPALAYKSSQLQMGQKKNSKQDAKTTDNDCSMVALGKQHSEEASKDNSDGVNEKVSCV
Sequence of Gonadotropin-releasing hormone receptor (Homo sapiens) (P30968 whole entry, looked up): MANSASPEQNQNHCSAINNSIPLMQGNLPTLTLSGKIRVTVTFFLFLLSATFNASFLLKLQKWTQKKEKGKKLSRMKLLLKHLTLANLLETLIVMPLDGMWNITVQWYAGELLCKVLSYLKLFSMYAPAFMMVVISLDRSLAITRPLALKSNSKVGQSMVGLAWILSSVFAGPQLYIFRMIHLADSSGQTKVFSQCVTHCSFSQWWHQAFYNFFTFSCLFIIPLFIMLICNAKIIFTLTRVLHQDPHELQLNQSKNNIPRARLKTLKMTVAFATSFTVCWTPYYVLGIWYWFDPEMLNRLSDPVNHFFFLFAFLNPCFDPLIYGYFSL

For `COC(=O)c1cc(Oc2ccc(Cl)cc2Cl)ccc1[N+](=O)[O-]`, the Potency result in [1], in [2], in [3], in test [4], in test [5] and in test [6] was “inactive” in each case. Moreover, the Potency result in test [7], in test [8], in test [9], in [10], in test [11] and in test [13] was “inactive” throughout. For the same compound, the Potency result in test [14], in [15], in test [16], in test [17] and in test [18] was “inactive” each time. Besides, the Potency in test [12] is 0.0375 µM (active).
For the compound `CCC/C(=N\OCC)C1=C(O)CC(CC(C)SCC)CC1=O` (stereo not given), the Potency result in test [1], in test [2], in test [3], in test [4], in [5] and in test [6] was “inactive” throughout. Besides, the Potency result in [7], in test [8], in test [9], in test [19], in [11] and in test [12] was “inactive” throughout. Further, the Potency entry in test [13], in test [16], in test [17] and in [18] was “inactive” throughout.
With `CC1N=C(N)OC1c1ccccc1` (stereo not given), the Potency entry in test [1], in [2], in test [3], in test [4], in test [6] and in test [8] was “inactive” throughout. For the same compound, the Potency result in test [9], in test [19], in test [10], in [11], in test [12] and in test [13] was “inactive” each time. The Potency entry in test [14], in [15] and in test [16] was “inactive” each time.
Regarding `BrCCCCCCBr`, the Potency entry in test [1], in test [2], in test [3], in test [4], in [8] and in [9] was “inactive” throughout. Moreover, the Potency result in test [19], in test [10], in test [11], in [12], in [13] and in test [14] was “inactive” throughout. The Potency result in [15], in test [16] and in test [17] was “inactive” in each case. For the same compound, the Potency in test [7] was 20.4 µM (active).
For the compound `C[C@H]1CC[C@@H]2[C@@H](C)[C@H]3[C@H](C[C@H]4[C@@H]5CC=C6CC(O[C@@H]7O[C@H](CO)[C@H](O)[C@H](O[C@@H]8O[C@H](CO)[C@@H](O)[C@H](O)[C@H]8O)[C@H]7O[C@H]7O[C@@H](C)[C@H](O)[C@@H](O)[C@H]7O)CC[C@]6(C)[C@H]5CC[C@]34C)N2C1` (stereo not given in full), the Potency in test [1] is 22.4 µM (active); in [2], 10.1 µM (active); in test [11], 63.7 µM (active). Moreover, the Potency entry in test [3], in test [4], in test [7], in [8], in [9] and in test [10] was “inactive” in each case. Also, the Potency entry in test [12], in [13], in test [14], in test [15], in test [16] and in [18] was “inactive” each time.
`CCOP(=S)(OCC)SCCl`: the Potency result in test [1], in test [2], in [3], in test [4], in test [7] and in test [8] was “inactive” each time. Also, the Potency result in test [9], in test [19], in test [10], in [11], in test [12] and in test [13] was “inactive” in each case. Besides, the Potency entry in [14], in test [15], in test [16], in test [17] and in test [18] was “inactive” in each case.
For `O=C(NC(=O)c1c(F)cccc1F)Nc1ccc(Oc2ccc(C(F)(F)F)cc2Cl)cc1F`, the Potency result in [1], in test [2], in test [3], in test [4], in [5] and in test [7] was “inactive” in each case. For the same compound, the Potency result in test [8], in test [9], in [11], in test [12], in test [13] and in [16] was “inactive” each time. Moreover, the Potency result in [17] was “inactive”.
